The structures appear in SMILES notation.

In this test the target is Neurogenic locus notch homolog protein 2 (Homo sapiens) (UniProt Q04721). The experiment in a line: Notch2 binders on small-molecule microarrays, primary screen, biochemical, small-molecule microarray, 635 nm fluorescence, stem cell growth factors (AID 1073). The conditions noted are these: Notch2 binding, higher = more signal.
Chain of Neurogenic locus notch homolog protein 2 (Homo sapiens) (Q04721 whole entry, looked up): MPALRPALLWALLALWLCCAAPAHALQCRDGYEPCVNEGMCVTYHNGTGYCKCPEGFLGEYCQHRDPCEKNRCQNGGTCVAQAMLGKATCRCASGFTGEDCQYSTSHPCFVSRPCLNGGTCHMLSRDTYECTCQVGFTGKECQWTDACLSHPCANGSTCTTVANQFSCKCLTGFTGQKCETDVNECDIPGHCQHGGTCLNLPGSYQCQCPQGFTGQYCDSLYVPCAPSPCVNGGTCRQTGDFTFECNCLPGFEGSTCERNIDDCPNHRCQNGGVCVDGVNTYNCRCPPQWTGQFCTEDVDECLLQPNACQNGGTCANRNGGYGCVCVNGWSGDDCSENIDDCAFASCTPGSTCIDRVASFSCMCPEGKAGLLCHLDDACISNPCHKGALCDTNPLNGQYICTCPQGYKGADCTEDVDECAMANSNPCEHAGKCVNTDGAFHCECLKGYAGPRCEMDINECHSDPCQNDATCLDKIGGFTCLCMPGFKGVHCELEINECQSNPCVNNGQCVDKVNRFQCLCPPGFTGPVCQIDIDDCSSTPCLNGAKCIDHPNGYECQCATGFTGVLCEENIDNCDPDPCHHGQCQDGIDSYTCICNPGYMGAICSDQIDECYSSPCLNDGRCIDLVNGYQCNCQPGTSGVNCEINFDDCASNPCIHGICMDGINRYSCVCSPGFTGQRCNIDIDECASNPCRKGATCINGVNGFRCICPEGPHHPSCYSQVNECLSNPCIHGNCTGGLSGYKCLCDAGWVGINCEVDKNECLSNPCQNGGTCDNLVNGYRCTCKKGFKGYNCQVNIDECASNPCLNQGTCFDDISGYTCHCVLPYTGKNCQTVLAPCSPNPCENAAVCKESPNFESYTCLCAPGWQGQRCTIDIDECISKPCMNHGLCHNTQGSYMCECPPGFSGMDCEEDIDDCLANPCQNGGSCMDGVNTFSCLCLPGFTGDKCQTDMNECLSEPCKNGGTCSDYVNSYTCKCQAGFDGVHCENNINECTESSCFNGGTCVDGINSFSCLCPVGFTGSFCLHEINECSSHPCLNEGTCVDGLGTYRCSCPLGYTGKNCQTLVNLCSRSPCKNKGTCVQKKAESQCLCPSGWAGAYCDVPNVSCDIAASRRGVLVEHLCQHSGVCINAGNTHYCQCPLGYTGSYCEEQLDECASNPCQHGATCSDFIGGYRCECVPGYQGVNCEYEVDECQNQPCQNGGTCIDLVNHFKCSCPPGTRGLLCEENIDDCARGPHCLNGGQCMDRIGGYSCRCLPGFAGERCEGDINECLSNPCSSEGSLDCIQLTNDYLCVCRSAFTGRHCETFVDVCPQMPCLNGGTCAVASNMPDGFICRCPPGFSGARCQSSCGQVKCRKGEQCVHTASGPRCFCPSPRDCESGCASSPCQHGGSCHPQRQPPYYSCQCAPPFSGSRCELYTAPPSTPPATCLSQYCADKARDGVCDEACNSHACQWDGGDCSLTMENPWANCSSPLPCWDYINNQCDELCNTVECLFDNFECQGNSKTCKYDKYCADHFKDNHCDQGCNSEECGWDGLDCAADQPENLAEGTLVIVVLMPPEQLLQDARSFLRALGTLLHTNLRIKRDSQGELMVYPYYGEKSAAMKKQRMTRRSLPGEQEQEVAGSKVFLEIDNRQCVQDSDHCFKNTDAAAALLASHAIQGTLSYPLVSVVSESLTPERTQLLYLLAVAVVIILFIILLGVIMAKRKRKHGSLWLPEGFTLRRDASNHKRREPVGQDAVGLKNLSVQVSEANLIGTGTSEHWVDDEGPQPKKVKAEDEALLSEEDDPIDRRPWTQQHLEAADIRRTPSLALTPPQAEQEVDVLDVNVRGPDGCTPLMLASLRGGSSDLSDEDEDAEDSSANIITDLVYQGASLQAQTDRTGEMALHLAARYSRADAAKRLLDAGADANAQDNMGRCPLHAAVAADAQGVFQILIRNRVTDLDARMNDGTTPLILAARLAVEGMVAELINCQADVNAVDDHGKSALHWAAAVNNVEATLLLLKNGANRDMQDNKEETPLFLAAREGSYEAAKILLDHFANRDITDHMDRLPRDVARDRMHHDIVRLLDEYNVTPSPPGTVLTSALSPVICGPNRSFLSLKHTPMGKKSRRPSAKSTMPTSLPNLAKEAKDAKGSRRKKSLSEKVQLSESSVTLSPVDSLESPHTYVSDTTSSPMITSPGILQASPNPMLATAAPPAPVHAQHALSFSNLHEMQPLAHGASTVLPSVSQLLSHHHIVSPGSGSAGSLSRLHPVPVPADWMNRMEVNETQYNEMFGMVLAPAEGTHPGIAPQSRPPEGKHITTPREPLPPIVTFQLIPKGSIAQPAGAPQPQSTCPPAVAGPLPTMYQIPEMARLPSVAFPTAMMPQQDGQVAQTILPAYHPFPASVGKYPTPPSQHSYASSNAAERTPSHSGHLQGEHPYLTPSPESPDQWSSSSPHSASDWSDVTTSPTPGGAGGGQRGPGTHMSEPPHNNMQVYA
The compound `CC1CC/C=C\[C@H]2OC34C=CCN(C(C)(C)C)C(=O)[C@H]3N(CCCCCO)C(=O)[C@@H]4C2C(=O)O1` (stereo not given in full) showed a composite z-score of -1.57. With `COc1cc(NN2C(C(O)c3cc(OC)c(OC)c(OC)c3)C=CC3C(=O)N(C)C(=O)C32)cc(OC)c1OC` (stereo not given) the figure was 1.34; with `[N-]=[N+]=NCc1ccccc1[C@H]1OC(c2ccc(OCCCO)cc2)=N[C@@]1(Cc1ccccc1N=[N+]=[N-])C(=O)NCC(O)CO` (stereo not given in full), 1.24. In the case of `C=C(COC)/C(=C/C[C@H](OC(=O)c1ccncc1)c1ccccc1OCCO)c1cc(C(=O)OC)ccc1OC` it was 0.302; in that of `CC(C)=C1C(=O)C(c2ccccc2)=C2CN3C(=O)N(CCc4ccccc4)C(=O)[C@]3(Cc3ccc(C(F)(F)F)cc3)[C@H]21`, 0.816; in that of `NCCCCCCNC(=O)[C@@H]1C[C@@H]2C(=O)N[C@@H](CCCCN)C(=O)N2[C@@H]1c1ccc(O)cc1`, 0.147.

`CC(C)[Si](C#CCCCC#N)(O[C@H](c1ccccc1)c1cn(Cc2ccccc2)nn1)C(C)C` displayed a composite z-score of 0.879. With `CC(C)c1ccc(NN2C(C(O)c3ccc(C#N)cc3)C=CC3C(=O)N(c4ccccc4)C(=O)C32)cc1` (stereo not given) the figure was 1.72. In the case of `COC(=O)[C@]1(CCS(=O)(=O)c2ccccc2)N=C(c2ccc(OCCCO)cc2)O[C@@H]1c1ccccc1N=[N+]=[N-]` it was 1.53; in that of `C=C[C@H](C)[C@H](OC(=O)Nc1ccc(SC)cc1)c1ccc(OCCO)cc1`, -0.34. With `Cc1ccc(S[C@]2(C(=O)NCC(F)(F)F)CC(=O)N(Cc3cc(C(F)(F)F)cc(C(F)(F)F)c3)[C@@H]2c2ccc(CO)cc2)cc1` the figure was -0.995; with `O=C1OCCC=C[C@H]2OC34C=CCN(c5ccc6ccccc6c5)C(=O)[C@H]3N(CCCO)C(=O)[C@@H]4C12` (stereo not given in full), -2.08. On to `O=C1O[C@H](c2ccccc2)[C@H](c2ccccc2)N2[C@H]1[C@@H](C(=O)O)[C@]1(C(=O)Nc3ccc(C#CCCO)cc31)[C@H]2c1ccccc1OCCO`, for which the composite z-score was -0.0765. Compound `COC(=O)[C@@]1(Cc2ccc(F)cc2)[C@H]2c3cc(C(=O)N4CCCC4)n(CCc4c[nH]c5ccccc45)c3C[C@H]2CN1C(=O)c1ccccc1` showed a composite z-score of 1.62. Take `[N-]=[N+]=Nc1ccccc1C[C@]1(C(=O)N2CCOCC2)COC(c2ccc(OCCCO)cc2)=N1`: the composite z-score was determined as 1.35. With `C=CCN1C(=O)[C@]2(CCC(=O)OC(C)(C)C)N=C(c3ccc(OCCCO)cc3)O[C@@H]2c2ccccc21` the figure was 0.729; with `O=C1OCCC=C[C@H]2OC34C=CCN(Cn5nnc6ccccc65)C(=O)[C@H]3N(CCCO)C(=O)[C@@H]4C12` (stereo not given in full), -1.3; with `COCCOC(=O)N1C(=O)[C@@]2(c3ccccc31)[C@H](c1ccc(O)cc1)N1[C@H](c3ccccc3)[C@H](c3ccccc3)OC(=O)[C@H]1[C@@H]2C(=O)N1CCN(c2ncccn2)CC1`, 0.618. In the case of `Cc1ccc(S[C@]2(C(=O)NCC(F)(F)F)CC(=O)N(Cc3cc(C(F)(F)F)cc(C(F)(F)F)c3)[C@@H]2c2ccc(CO)cc2I)cc1` it was -1.14; in that of `C#CCN([C@@H](Cc1ccccc1)C(=O)OC)[C@@H](/C=C/C1CC1)[C@H](O)Cc1ccccc1`, -0.875. In the case of `CC(C)C(CO)N1C(=O)[C@@H]2[C@H]3C(=O)OCC=C[C@H]3OC23C=CCN(c2ccc(Cl)cc2)C(=O)[C@@H]13` (stereo not given in full) it was -0.659. As for `COC(=O)[C@@]1(Cc2ccc(F)cc2)[C@H]2c3cc(C(=O)N4CCCC4)n(Cc4ccc(C)c(F)c4F)c3C[C@H]2CN1C(=O)c1ccccc1`, the composite z-score is 1.11.

`COc1ccccc1CN1C(=O)c2ccccc2[C@](Cc2ccccc2I)(C(=O)O)[C@@H]1c1ccc(CO)cc1`: the composite z-score turned out to be 1.51. With `COc1ccc([C@H]2OC[C@@H]3C[C@H](Cc4ccccc4)C(=O)N32)cc1` the figure was 0.423; with `COCCOC(=O)N1C(=O)[C@@]2(c3cc(C#CC4(O)CCCCCC4)ccc31)[C@H](c1ccc(O)cc1)N1[C@H](c3ccccc3)[C@H](c3ccccc3)OC(=O)[C@H]1[C@@H]2C(=O)N1CCN(c2ncccn2)CC1`, 0.895; with `CCCC1(C(=O)OC)C=C2C(=C(C)C(=O)C2C)CN1` (stereo not given), -0.326.

`COc1cc(NN2C(C(O)c3ccco3)C=CC3C(=O)N(C)C(=O)C32)cc(OC)c1OC` (stereo not given) gave a composite z-score of 0.578. `CCCNC(=O)[C@@H]1c2ccccc2C(=O)N(Cc2ccc(OC(F)(F)F)cc2)[C@H]1c1ccc(CO)cc1` registered a composite z-score of 0.634. On to `C=CC[C@@H](OC(=O)Nc1ccc(OC)cc1)c1ccc(O)c(F)c1`, for which the composite z-score is -1.43. `CCCC[C@@H](O)C1=C(COC)C[C@H]2C(=O)N(Cc3ccccc3)C(=O)[C@H]2[C@H]1CO` displayed a composite z-score of 0.395.

These data come from PubChem BioAssay.
